Compound activity: PubChem BioAssay, National Center for Advancing Translational Sciences (NCATS)
Shown are actives, neighbours in structure and some others; about 19% of the full set was active somewhere.
TDP1 inh: TDP1 (human) enzyme inhibition; recombinant TDP1, AlphaScreen DNA substrate cleavage; 350,000 tested, 0.28% active; Potency, µM (series often up to 130 µM), without a hit: at the top dose activity change, negative = inhibition, most hits filed as inhibitors; Q9NUW8; also: nearly all actives have a fitted effect of over 40% in size
Target sequence (Q9NUW8 whole entry, looked up): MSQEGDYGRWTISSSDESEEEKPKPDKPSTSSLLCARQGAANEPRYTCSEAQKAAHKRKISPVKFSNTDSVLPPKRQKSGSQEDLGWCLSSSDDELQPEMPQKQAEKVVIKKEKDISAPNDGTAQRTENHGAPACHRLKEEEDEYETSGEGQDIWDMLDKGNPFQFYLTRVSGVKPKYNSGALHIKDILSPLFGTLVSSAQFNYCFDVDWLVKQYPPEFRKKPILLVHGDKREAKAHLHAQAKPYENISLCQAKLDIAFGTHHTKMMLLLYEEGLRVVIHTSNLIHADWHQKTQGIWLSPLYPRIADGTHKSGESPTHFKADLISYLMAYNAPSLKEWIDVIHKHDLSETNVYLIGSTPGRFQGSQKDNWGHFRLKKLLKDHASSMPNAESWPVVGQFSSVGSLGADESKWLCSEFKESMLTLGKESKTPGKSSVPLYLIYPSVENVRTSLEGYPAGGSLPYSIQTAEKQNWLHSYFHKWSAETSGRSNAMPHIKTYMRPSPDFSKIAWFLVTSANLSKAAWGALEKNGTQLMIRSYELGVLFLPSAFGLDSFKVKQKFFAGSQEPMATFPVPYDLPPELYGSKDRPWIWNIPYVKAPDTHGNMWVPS
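Recombinant E. coli-expressed Tdp1 (1 nM) preincubated with compound 15 min at RT, then 5'-biotin/3'-phosphotyrosine-FITC DNA substrate (15 nM) added for 5 min. AlphaScreen beads (10 ug/ml) added, 10 min RT; tyrosine-FITC cleavage read as signal loss.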
DT40 TDP1 no CPT: qHTS for Inhibitors of human tyrosyl-DNA phosphodiesterase 1 (TDP1): qHTS in cells in absence of CPT; Potency, µM (doses to about 46.2 µM), without a hit: top-dose activity change, negative = growth inhibition, most hits filed as inhibitors; DT40 Tdp1-/- hTDP1 cells, no CPT, ATP luminescence, 48 h; AID 686978, 2013; 420,000 tested, 15% active; also: nearly all actives have a fitted effect of over 55% in size
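A cellular qHTS used chicken DT40 cells lacking endogenous Tdp1 but carrying stably transfected human TDP1. Compounds were applied without camptothecin, and cell growth kinetics were judged by ATP-dependent luminescence after ≥48 hr.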
VP16 counter: Gal4-VP16 reporter inhibition counter-screen | Drosophila S2 Gal4-VP16 UAS-luciferase, luminescence, 20 h | Potency, µM (doses to about 53.6 µM), for inactives: at the highest dose activity, negative = inhibition, usual class: inhibitors | 310,000 tested, 3.5% active | AID 2546;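 also: Gal4-VP16 expression switched on by copper sulfate through the metallothionein promoter; nearly all actives have a fitted effect of over 50% in size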
RORg inh: blocks mouse ROR gamma transcriptional activity; Drosophila S2 Gal4-RORgamma UAS-luciferase reporter, 20 h; AID 2551; 310,000 tested, 5.4% active; Potency, µM (titrated, usually from 53.6 µM), without a hit: at the highest dose activity change, negative = inhibition, usual class: inhibitors; P51450; also: nearly all actives have a fitted effect of over 60% in size
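Schneider cells (Drosophila), stable Gal4 DBD–ROR gamma + UAS-luc; 1 hr cmpd preincubation; Cu2+ induction 700 uM final; 20 hr ambient; luminescence.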
DT40 TDP1 CPT: growth inhibition of DT40 Tdp1-/-;hTDP1 cells with camptothecin (screen for TDP1 inhibitors) | chicken DT40 Tdp1-/-;hTDP1 cells + 20 nM CPT, ATP luminescence, 48 h | Potency, µM (doses to about 46.2 µM), without a hit: at the top dose activity change, negative = growth inhibition, actives largely listed as inhibitors | 420,000 tested, 12% active | AID 686979; also: nearly all actives have a fitted effect of over 55% in size
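Cell growth measured by CellTiter-Glo luminescence after a minimum 48 h, 37 C compound exposure with 20 nM CPT in Tdp1-knockout DT40 cells stably expressing hTDP1, seeded 400/well; qHTS titration format.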
* hit, by the source's call; ? = inconclusive; . = no result given; [ ] = remark or other dose. Calls follow the shape of the dose curve; as a rule, active = well fitted curve in the direction sought with a large enough effect; inconclusive = small, poorly fitted or top-dose-only effect, or another doubt; inactive = no such curve, though single readings can be large; an effect the other way counts as inactive or inconclusive. % is scaled to controls: 0 for no effect and ±100 for the full control effect; potency is read from the fitted curve at half-maximal effect.

SMILES	TDP1 inh	DT40 TDP1 no CPT	VP16 counter	RORg inh	DT40 TDP1 CPT
COC(=O)C1=C(c2cccc(C#N)c2)C[C@@H]2CC[C@H]1N2C(=O)NCc1ccc(F)cc1	0.0%	-15.3%	.	.	-16.7%
COc1ccc(CCNc2nc3ccc(Cl)cc3n3cnnc23)cc1OC	-2.5%	16.4µM*	.	.	18.4µM*
CC1=C(O)C(=O)[C@H]2O[C@@H]2C1=O	3.6%[56.1 µM]	10.6µM*	8.91µM*	2.82µM*	7.5µM*
O=c1oc2ccccc2c(O)c1C(c1ccccn1)c1c(O)c2ccccc2oc1=O	8.6%	4.0%	6.5%	?	-1.2%
COc1cc(OC)cc(C(=O)Nc2nc(-c3nnn(-c4ccc(C)cc4)c3C)ns2)c1	0.0%	?	.	.	?
CCOc1ccc(N2C(=O)/C(=C/c3ccco3)C(=O)NC2=S)cc1	.	-0.3%	4.4%	12.2%	-14.5%
CCOc1ccc(NC(=O)CSc2oc(-c3ccccc3)nc2S(=O)(=O)c2ccc(Cl)cc2)cc1	2.9%	20.6µM*	.	.	7.31µM*
CCOc1ccccc1NC(=O)c1sc2nc3c(cc2c1N)CN(Cc1ccccc1)CC3	10.4%	23.1µM*	.	.	16.4µM*
Cc1[nH]n(-c2ccccc2)c(=O)c1C(c1ccc([N+](=O)[O-])cc1)c1c(C)[nH]n(-c2ccccc2)c1=O	3.4%	?	-10.0%	1.9%	16.4µM*
COc1ccc(N2CCN(C(=O)CCCCCn3c(=S)[nH]c4ccc(N5CCOCC5)cc4c3=O)CC2)cc1	.	2.91µM*	.	.	4.11µM*
Cc1cc(/C=C2\C(=O)NC(=S)N(C)C2=O)c(C)n1C1CCCCC1	0.6%	-33.9%	-8.5%	?	2.1%
CCCc1[nH]nc2c1C(c1ccc(OC)c(Cn3nnc4ccccc43)c1)C(C#N)=C(N)O2 (centres undefined)	2.0%	?	11.2%	34.7%	25.9µM*
COC(=O)c1ccc(N2C(=O)CC(N3CCC(n4c(=O)[nH]c5ccccc54)CC3)C2=O)cc1 (centres undefined)	8.8%	-24.9%	-7.1%	30.1%	?
C=CC[C@@H](CC(=O)N[C@H](CO)Cc1ccccc1)C(=O)NCCOC(=O)[C@@H](CC=C)Cc1ccc(F)cc1	-0.4%	?	.	.	29.1µM*
Cc1cc(C(=O)N=Nc2c(O)n(C)c3ccccc23)c(C)o1	0.0%	?	25.8%	?	-10.4%
O=CC(Br)P(=O)(N1CCOCC1)N1CCOCC1 (centres undefined)	-10.7%	-11.2%	-4.6%	18.0%	-6.4%
CC1=NN(c2ccccc2)C(=O)C1/C=C1\C(=O)NC(=O)N(c2cc(C)cc(C)c2)C1=O (centres undefined)	2.5%	?	-7.9%	2.9%	-13.3%
Cc1ccc(Cn2c(=O)n(CCCCC(=O)NCc3ccccc3Cl)c(=O)c3ccccc32)cc1	0.0%	5.17µM*	.	.	4.61µM*
CCCCn1c(NS(=O)(=O)c2ccccc2)c(C(=O)OCC)c2nc3ccccc3nc21	0.0%	20.6µM*	-9.4%	7.2%	?
COC(=O)c1c(-c2ccc(Cl)cc2)noc1N1CCN(c2ccc(C(C)=O)cc2)CC1	8.1%	20.6µM*	.	.	?
Cc1csc(NC(=O)C2CCCN(S(=O)(=O)c3ccc4c(c3)oc(=O)n4C)C2)n1 (centres undefined)	-1.0%	?	?	-10.7%	?
CN(C)C(=O)Oc1ccc(C(=O)c2ccccc2)cc1	-1.6%[56.1 µM]	-7.5%	26.7%	33.9%	-5.5%
Cc1cc(=O)oc2c(C)c(OCC(=O)N3C[C@H]4C[C@@H](C3)c3cccc(=O)n3C4)ccc12	.	-13.8%	0.1%	-12.9%	-13.0%
CCn1cc2nc(SCc3cc(C)ccc3C)n(Cc3ccc(OC)cc3)c(=O)c2n1	-2.6%	7.31µM*	.	.	10.3µM*
